# According to ChEMBL document CHEMBL3433997, “St. Jude Leishmania screening dataset” (2016):
# Legend:
# Assay type in all cases: functional
# [1] = target: Solute carrier family 2, facilitated glucose transporter member 1 (Homo sapiens) (UniProt P11166); experiment: ST_JUDE_LEISH: Cytotoxicity at 2uM final concentration against transgenic Leishmania Mexicana promastigotes LmGLUT1 that are glucose transport deficient and complemented with the human glucose transporter GLUT1. Activity is measured by DNA content using SYBR green in vitro
# [2] = target: Hexose transporter 1 (Plasmodium falciparum) (UniProt O97467); experiment: ST_JUDE_LEISH: Cytotoxicity at 2uM final concentration against transgenic Leishmania Mexicana promastigotes LmPfHT that are glucose transport deficient and complemented with the Plasmodium falciparum hexose transporter. Activity is measured by DNA content using SYBR green in vitro
# [3] = target: Glucose transporter (Leishmania mexicana) (UniProt O61059); experiment: ST_JUDE_LEISH: Cytotoxicity at 2uM final concentration against transgenic Leishmania Mexicana promastigotes LmGT2 that are glucose transport deficient and complemented with the L. Mexicana glucose transporter 2. Activity is measured by DNA content using SYBR green in vitro
# Chain of Solute carrier family 2, facilitated glucose transporter member 1 (Homo sapiens) (P11166 whole entry): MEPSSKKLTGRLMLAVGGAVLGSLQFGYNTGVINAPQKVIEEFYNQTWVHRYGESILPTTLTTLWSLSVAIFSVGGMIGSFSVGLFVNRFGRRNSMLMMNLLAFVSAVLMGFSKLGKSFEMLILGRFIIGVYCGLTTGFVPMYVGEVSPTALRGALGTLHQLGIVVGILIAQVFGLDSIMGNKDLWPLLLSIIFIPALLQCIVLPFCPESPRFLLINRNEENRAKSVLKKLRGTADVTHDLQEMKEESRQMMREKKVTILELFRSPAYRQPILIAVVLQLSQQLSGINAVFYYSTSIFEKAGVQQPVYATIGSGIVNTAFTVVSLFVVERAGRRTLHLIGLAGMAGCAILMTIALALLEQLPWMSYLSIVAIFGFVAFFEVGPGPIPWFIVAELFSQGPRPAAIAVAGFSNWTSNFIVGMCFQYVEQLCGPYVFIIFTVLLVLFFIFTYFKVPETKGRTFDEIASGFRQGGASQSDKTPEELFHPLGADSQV
SMILES,inhibition [1] [%],inhibition [2] [%],inhibition [3] [%]
c1ccc(CSC2=NNC(c3ccccn3)S2)cc1 (stereo unspecified),0.82,3.23,2.48
CN(C)C(=O)c1ccc(CN(Cc2ccc(OC(C)(C)C)cc2)Cc2ccc3c(c2)OCCO3)cc1,0.59,2.04,0.26
COc1ccc(Nc2nc(NCc3cccnc3)cc(-c3ccc(OC)cc3)n2)cc1,-0.44,0.66,-0.82
c1cn(CCCNc2ncc(-c3ccsc3)c(-c3nccs3)n2)cn1,11,10.1,9.4
O=C(/C=C/c1ccc(Cl)c(Cl)c1)NCCCCCN1CCC(NC(=S)Nc2ccc(Cl)cc2Cl)CC1,8.85,9.09,7.71
COc1ccc2c(=NN=Cc3ccc(OC)c4ccccc34)cc(C)[nH]c2c1,0.09,1.71,1.11
COc1ccc(CCN(C)CCc2ccc(NC(=O)c3cccc4c(=O)c5ccccc5sc34)cc2)cc1,2.21,-0.35,0.2
COc1cc(C(=O)NCCCN2CCN(c3cccc(Cl)c3)CC2)ccc1-c1cc2cc(Cl)c(Cl)cc2[nH]1,4.57,4.17,3.53
COc1ccc(-c2ccc(NC(=O)c3cccc(Cl)c3)cc2)cc1CN1CCC(O)CC1,14.6,15.5,12.4
N#Cc1ccc(N2CCN(Cc3cccc(-c4cccc(-c5nc6cc(C(F)(F)F)ccc6[nH]5)c4)c3)CC2)nc1,0.03,0.73,-2.37
CCOc1cc(C=Cc2nc(O)c3ccccc3n2)cc(Cl)c1O,5.1,4.12,2.7
Oc1ccc2nc(NCCCc3ccccc3)nc(NCCCc3ccccc3)c2c1,28.4,20.7,11.1
CCc1cn2c3c(cc(C(=O)N[C@@H](Cc4cccc(Cl)c4)[C@H](O)CNC4CC4)cc13)N(C)S(=O)(=O)CC2,-0.47,-1.46,-2.88
Fc1cc(Cl)ccc1Nc1ccnc2cc(-c3ccc(CN4CCSCC4)o3)ccc12,1.72,3.56,8.14
CN1CCC(N2CCC(Oc3cccc(C(=O)NCCCC4CCCC4)c3)CC2)CC1,10.9,10.4,10.3
Cc1cc(NC(=O)Nc2ccc(I)c(OCCN(C)C)c2)ccc1Br,10.5,7.25,6.57
CCc1cn(C)c2c(N3CCCC3=O)cc(C(=O)N[C@@H](Cc3ccccc3)[C@H](O)CNC(C)(C)c3cccc(C(F)(F)F)c3)cc12,4.78,3.46,-1.12
O=C(NCc1ccccc1)c1ncn(CCCN2CCC(N3CCCC3)CC2)c1-c1ccc(Cl)c(Cl)c1,-1.45,-1.01,-1.08
O=C(CN1CCCCC1)Nc1ccc(Nc2nccc(NCC(O)c3ccccc3)n2)cc1 (stereo unspecified),11.7,9.59,7.17
O=C(Nc1ccc2c(c1)CCN(C1CCC1)CC2)c1cn(-c2ccccc2)nc1-c1ccccc1,5.38,3.65,0.52
Cc1ccccc1C1CCN(C2CCC(NC(=O)/C=C/c3cccc(Cl)c3Cl)CC2)CC1 (stereo unspecified),4.12,1.26,4.18
Nc1c2c(nc3ccc(NC(=O)c4ccccc4)cc13)CCCC2,3.15,2.68,4.86
COC(=O)c1ccc(CN2CCC(N(Cc3cccc(Oc4ccccc4)c3)S(=O)(=O)c3ccc(NC(C)=O)cc3)CC2)cc1,0.23,0.78,0.32
O=C(/C=C/c1ccc(Cl)c(Cl)c1)NCCCCCN1CCC(NC(=O)NC2CCCC2)CC1,1.11,1.93,0.26

SMILES,inhibition [1] [%],inhibition [2] [%],inhibition [3] [%]
O=C(Cn1c(CCc2cccc(F)c2F)cc(=O)c2cccnc21)N(CCN1CCCC1)Cc1ccc(-c2ccc(C(F)(F)F)cc2)cc1,2.13,2.76,1.23
CCc1ccc(-c2cnc(N)c3cc(-c4ccnc(N)n4)ccc23)cc1,-0.81,-4.63,-1.72
Cc1ccc(O)c(C(=O)c2cnc3c(c2)c(-c2ccc(F)cc2)c(C#N)c(=O)n3C)c1,8.51,4.73,1.51
CC(Cc1ccc(C(=O)Nc2ccc(CC(C)NCCc3cccc(Cl)c3)cc2)cc1)NCCc1ccc(C(F)(F)F)cc1 (stereo unspecified),56.4,37.1,48.1
O=C(NC1CCN(c2ccnc3ccccc23)C1)c1cccc(C(F)(F)F)c1 (stereo unspecified),2.99,1.24,1.91
CC1(C)N=C(N)N=C(N)N1OCC1COc2ccccc2O1 (stereo unspecified),1.54,0.64,0.96
COc1ccc(CSC2CCCCC23NC(=S)NC3=S)cc1 (stereo unspecified),4.42,1.41,3.2
CC(C)N1CCC(N(Cc2ccc(-c3ccc(Cl)cc3)cc2)C(=O)Cn2c(CCc3cccc(F)c3F)cc(=O)c3ccccc32)CC1,2.59,2.15,1.92
COC(=O)CCCCOc1cc(Cc2cnc(N)nc2N)cc(OC)c1OC,2.26,1.3,1.88
CN1C(C)(C)CC(NC(=O)c2ccc(-c3cc4cc(Cl)c(Cl)cc4[nH]3)o2)CC1(C)C,4.77,4.2,6.1
c1ccc2c(CNc3nc(NCC4CCCCC4)nc4[nH]cnc34)cccc2c1,4.27,5.29,2.36
CCOC(=O)C1=C(C)NC2=C(C(=O)CC(C)(C)C2)C1c1ccc(Br)cc1 (stereo unspecified),1.77,0.63,0.59
COc1cccc(C(=O)Nc2sc3c(c2C(N)=O)CCCC3)c1OC,0.25,8.04,12.7
CNc1ccc(CNCc2cccc(-c3ccc(-c4nc5cccc(C)c5[nH]4)cc3)c2)cc1,7.63,5.63,0.87
Cc1c[nH]c2ccc(/C=C/C(=O)NC3CCC(CCN4CCc5ccc(C#N)cc5CC4)CC3)cc12 (stereo unspecified),5.06,5.55,0.32
Cn1nc(-c2cccc(CN[C@@H]3CCc4ccc(O)cc43)c2)c2cnc(NCCCN3CCCC3)nc21,11.2,4.83,4.3
Cn1cncc1C(=O)Nc1cccc(-c2ccc(-c3nc4ccccc4[nH]3)s2)c1,3.45,2.88,4.94
CN(/N=C/c1ccc(Cl)cc1)c1nc(NCCc2ccc(O)cc2)nc(N2CCNCC2)n1,7.69,6.81,6.34
CC(OC(=O)c1ccc(C(=O)NCC2CC2)cc1)C(C)(C)C (stereo unspecified),4.1,3.44,-0.96
CC(=NNC(=N)N)c1ccc2c(c1)Cc1ccccc1-2,-1.01,0.42,-1.5
CN(CCc1ccccc1)c1ncc(-c2cccc(CNCCC3CCCN3C)c2)cn1 (stereo unspecified),111,67,109
COc1ccc2nccc(N3CCC(NCCNCc4ccc5c(n4)NC(=O)CS5)C3)c2n1 (stereo unspecified),3.26,4.23,4.55
CC(=O)Nc1cccc(C(=O)Nc2ccc(-c3cccc(-c4nc5cccc(C)c5[nH]4)c3)cc2)c1,0.48,1.78,0.36
